Consider 40 molecules from PubChem BioAssay (NCATS).

Inconclusive results are not listed. A call without a number means that no potency is given here. Activity calls are given as the source filed them. The call rests on the fitted dose curve; in most records, active means well fitted cell-killing curve with a large enough effect; inconclusive means small, poorly fitted or top-dose-only effect; inactive means flat fitted curve, though single readings scatter.
Potency means the concentration at half of the fitted maximal effect.

The nature of this experiment: qHTS of pediatric cancer cell lines to identify multiple opportunities for drug repurposing: Primary screen for RD cells (AID 1347104). Further: nearly all actives have a fitted effect of over 55% in size. The settings on record: RD rhabdomyosarcoma viability, CellTiter-Glo luminescence, 48 h; series mostly up to 46 µM. The source says:
Drug repurposing or repositioning has been offered as a strategy for drug development in oncology programs. This approach has special potential for childhood cancers and other rare or orphan diseases, where the expected return on new drug development has been a disincentive to pharmaceuticals. […] In this project we exploit the poly-pharmacology of drugs to discover new indications via phenotypic screening of a panel of 19 well-characterized cell lines derived from solid tumors seen in children and adolescents. The goal is to identify approved drugs with previously unrecognized anticancer properties that has the potential to reveal new mechanisms and biological processes involved in carcinogenesis or drug resistance. We employed a titration-based paradigm (quantitative high-throughput screening or qHTS), where all compounds were tested at multiple concentrations for their effect on cell viability. Concentration-response curves (CRCs) were derived directly from the primary screen, and both potency and efficacy values were used to identify compounds with robust bioactivity profiles. We screened the NIH Chemical Genomics Center (NCGC) Pharmaceutical Collection (NPC) and Mechanism Interrogation Plate (MIPE) small molecule collections of approved and investigational compounds against these cell lines; and measured metabolically active cells after 48 hours of compound treatment as a proxy for cell viability. […] Assay Submitter: Nathalia J. Martinez, National Center for Advancing Translational Sciences, National Institutes of Health, Rockville, MD, USA; email: natalia.martinez@nih.gov Shen, M et al. Quantitative high-throughput phenotypic screening of pediatric cancer cell lines identifies multiple opportunities for drug repurposing. Oncotarget 2017 Dec 19;9(4):4758-4772. PMID 29435139.
The cells were obtained from University of North Carolina (UNC), Pediatric Preclinical Testing Program (PPT), and Coriell Institute (CI). qHTS cell viability assay: Cells were assayed in growth media at a density of 500-1,000 cells/well. Five microliters of cells were dispensed into 1,536-well, white, solid-bottom, TC-treated plates (Greiner Bio One) using a multidrop dispenser and incubated at 37 degrees C, 5% CO2, under a humidified atmosphere for 5 hours. Twenty-three nanoliters of compounds and controls (neutral control DMSO or positive control bortezomib at final concentration of 2.3 µM) were subsequently transferred by Kalypsys pintool. For primary screens, the MIPE collection was tested at 11-point dilutions (final concentrations range from 0.78 nM to 46 µM) and the NPC collection at 8-point dilutions (final concentrations range from 0.59 nM to 46 µM). Compounds tested in follow-up screens were assayed at 11-point dilutions. Cells were incubated for 48 hours, followed by addition of 3 µL of CellTiter-Glo (Promega). After a 15 min incubation at room temperature, samples were analyzed for luminescence intensity using a ViewLux High-throughput CCD imager equipped with clear filters.
On to `O=P(O)(O)OCC(O)CO` (stereo not given), for which the Potency result was “inactive”.
The result for `COC(=O)c1cc(Cl)c(NC(C)=O)cc1OC` reads “inactive”; that for `O=C(O)[C@H](O)[C@@H](O)[C@H](O[C@@H]1O[C@H](CO)[C@H](O)[C@H](O)[C@H]1O)[C@H](O)CO`, “inactive”; that for `O=C(COCCOCCOCC(=O)Nc1c(I)cc(I)c(C(=O)O)c1I)Nc1c(I)cc(I)c(C(=O)O)c1I`, “inactive”.
Take `O=C(CCCl)NCc1ccccc1`: the Potency entry is “inactive”.
Under `CO[C@@H]1[C@@H](O[C@@H]2O[C@H](C)[C@@H](O[C@H]3C[C@@](C)(O)[C@@H](O)[C@H](C)O3)[C@H](N(C)C)[C@H]2O)[C@@H](CC=O)C[C@@H](C)[C@@H](O[C@@H]2CC[C@H](N(C)C)[C@@H](C)O2)/C=C/C=C/C[C@@H](C)OC(=O)C[C@H]1OC(C)=O` stands “inactive”.
The result for `O=C(OCC(O)CO)c1ccccc1Nc1ccnc2c(C(F)(F)F)cccc12` (stereo not given) reads “inactive”; that for `COC(=O)c1cc(Cl)ccc1OC`, “inactive”; that for `N#Cc1cc(NC(=O)C(=O)O)c(Cl)c(NC(=O)C(=O)O)c1`, “inactive”.
Under `CN1CC(=O)N2[C@H](c3ccc4c(c3)OCO4)c3[nH]c4ccccc4c3C[C@@H]2C1=O` stands “inactive”; under `OC1(c2ccc(Cl)c(C(F)(F)F)c2)CCN(CCCC(c2ccc(F)cc2)c2ccc(F)cc2)CC1`, 21.1 µM (active); under `O=C(NN1CCCC1)NS(=O)(=O)c1ccc(Cl)cc1`, “inactive”.
For `CC[N+]1(CC)CCC(=C(c2ccccc2)c2ccccc2)C1C` (stereo not given), the Potency entry is “inactive”.
Under `CC(=O)OCC(=O)[C@@]1(O)CCC2C3CCC4=CC(=O)CC[C@]4(C)C3[C@@H](O)C[C@@]21C` (stereo not given in full) stands “inactive”; under `CC(C)(C)CC(=O)OCC(=O)[C@@]1(O)CC[C@H]2[C@@H]3CCC4=CC(=O)C=C[C@]4(C)[C@H]3[C@@H](O)C[C@@]21C`, “inactive”; under `CC(C)C(=O)Nc1cccc(C2CN3CCSC3=N2)c1` (stereo not given), “inactive”.
For `CCN1CCCC1CN` (stereo not given), the Potency entry is “inactive”.
For `CN(C)CCN(Cc1ccsc1)c1ccccn1`, the Potency entry was “inactive”.
The result for `CCOC(=O)c1ccc(NC(=O)CN2CCCCC2)cc1` reads “inactive”; that for `CC(=O)N(c1onc(C)c1C)S(=O)(=O)c1ccc(N)cc1`, “inactive”.
Take `CCC(=O)Oc1ccc2c(c1)CC[C@@H]1[C@@H]2CC[C@@]2(C)[C@H]1C[C@@H](OC(=O)CC)[C@@H]2OC(=O)CC`: the Potency entry was “inactive”.
In the case of `Cc1cc2nc3ccc(=[N+](C)C)cc-3sc2cc1N`, the Potency is 4.73 µM (active).
Under `CCCCCCCC(=O)[O-].CCCCCCCC(=O)[O-].[Zn+2]` stands “inactive”.
Under `CC1(C)OC(=O)Nc2ccc(Br)cc21` stands “inactive”; under `Cc1cc(=O)oc2cc(O[C@@H]3SC[C@@H](O)[C@H](O)[C@H]3O)ccc12`, “inactive”; under `CCCc1c2oc(C(=O)O)cc(=O)c2cc2c(=O)cc(C(=O)O)n(CC)c12`, “inactive”.
The result for `CC1CCCCN1CCCOC(=O)c1ccc(OC2CCCCC2)cc1` (stereo not given) reads “inactive”.
With `CCC(=O)O[C@]1(C(=O)COC)[C@@H](C)C[C@H]2[C@@H]3CCC4=CC(=O)C=C[C@]4(C)C3(F)[C@@H](O)C[C@@]21C` (stereo not given in full), the Potency entry was “inactive”.
Under `CCOc1ccccc1OCC1CNCCO1` (stereo not given) stands “inactive”.
Under `OCCCc1ccccc1` stands “inactive”.
Under `CCCCCC1Nc2cc(C(F)(F)F)c(S(N)(=O)=O)cc2S(=O)(=O)N1` (stereo not given) stands “inactive”; under `Cc1cc(O)c(C)c(C)c1O`, “inactive”.
`O=C1Nc2ccccc2C1(c1ccc(O)cc1)c1ccc(O)cc1`: the Potency entry was “inactive”.
The result for `CC(C)=CCC/C(C)=C/CC/C(C)=C/C(=O)OCC(=O)[C@@]1(O)CC[C@H]2[C@@H]3CCC4=CC(=O)C=C[C@]4(C)[C@H]3[C@@H](O)C[C@@]21C` reads “inactive”; that for `COCCc1ccccn1`, “inactive”; that for `Cc1ccc(C(C)OC(=O)C2(C)CCC(C(=O)O)C2(C)C)cc1` (stereo not given), “inactive”.
With `Nc1nc2ccccc2n1Cc1ccc(F)cc1`, the Potency entry was “inactive”.
The result for `CCO[C@H](Cc1ccc(OCCc2ccc(OS(C)(=O)=O)cc2)cc1)C(=O)O` reads “inactive”; that for `O=C(CCCCC(=O)Nc1c(I)cc(I)c(C(=O)O)c1I)Nc1c(I)cc(I)c(C(=O)O)c1I`, “inactive”; that for `CO[C@@]1(NC(=O)CSC[C@@H](N)C(=O)O)C(=O)N2C(C(=O)O)=C(CSc3nnnn3C)CS[C@@H]21`, “inactive”.
